Bioassay records: PubChem BioAssay, National Center for Advancing Translational Sciences (NCATS)
CHX counter: counter-screen hit for Shiga toxin inhibitors, cycloheximide; cell reporter, cycloheximide protein synthesis inhibition counterscreen; max response, %; 12% of 300,000 active; AID 2314; in the data active = max response mostly above about 13%, no sharp cut-off; inactive = mostly below about 14%; note: read at 38.3 µM for the half of the compounds with a filed dose; 0% is about no effect
Lassa entry inh: inhibitors of Lassa virus binding or cell entry. Lassa virus pseudotype entry inhibition, cell reporter. Potency, µM (top dose mostly 37.9 µM), inactives show top-dose activity change, negative = inhibition, most hits filed as inhibitors. 1.2% of 300,000 active; calls by dose curve; tested in HEK293 cells; note: potency is the fitted concentration of half-maximal effect; % is set by controls: 0 for no effect and ±100 for the full control effect; nearly all actives have a fitted effect of over 50% in size
Marburg entry inh: Marburg virus entry inhibition; 1.8% of 300,000 active; AID 540276; Potency, µM (series often up to 37.8 µM), inactives show at the top dose activity change, negative = inhibition, actives largely listed as inhibitors; Marburg virus pseudotyped entry inhibition, cell reporter; calls by dose curve; tested in HEK293 cells; note: potency is the fitted concentration of half-maximal effect; % is set by controls: 0 for no effect and ±100 for the full control effect
AMA1 RON2 block: inhibitors of Plasmodium falciparum AMA1-RON2 interaction | AlphaScreen AMA1-biotinylated RON2 peptide binding | Potency, µM (titrated, usually from 58.2 µM), for the others: top-dose activity change, negative = inhibition, actives largely listed as inhibitors | 0.2% of 360,000 active; active = well fitted inhibition curve with a large enough effect; inconclusive = small, poorly fitted or top-dose-only effect; inactive = no such curve, though single readings can be large or run the other way;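 note: potency is the fitted concentration of half-maximal effect; 0% = vehicle wells and -100% = peptide control; nearly all actives have a fitted effect of over 45% in size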
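AMA1 (3D7) with his tag at 25 nM final met compounds first, then biotinylated RON2 peptide at 25 nM; detection used donor plus acceptor beads, 10 µg/mL apiece, read by AlphaScreen after 30 min at room temperature.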
Shiga inhibitor: blocks Shiga toxin action in Vero cells; Vero cells, Shiga toxin protein synthesis inhibition reporter; AID 2315; inhibition, % at 38.7 µM; 9.2% of 290,000 active; in the data active = inhibition mostly above about 28%, no sharp cut-off; inactive = mostly below about 43%; note: 0% is about no effect
Numbers without * were called inactive; ? = inconclusive; nt = no result given; [ ] = remark or other dose. This is one part of a sample in which hits are shown more often than they occur.

SMILES | CHX counter | Lassa entry inh | Marburg entry inh | AMA1 RON2 block | Shiga inhibitor
CC1(C(=O)NCC2CC2)Cc2c(-c3cccc(C(F)(F)F)c3)ccnc2O1 (centres undefined) | nt | nt | nt | 5% | nt
Cc1ccc(C(=O)C=CNNC(=O)c2ccccc2)cc1 | 33* | nt | nt | 120% | 44*
O=C(O)c1ccc(CNCc2ccccc2Cl)s1 | nt | ? | 2%[46.1 µM] | nt | nt
COc1cc2[nH]c(=O)n(Cc3ccc(C(=O)N4CCN(c5cc(Cl)ccc5C)CC4)cc3)c(=O)c2cc1OC | nt | 4%[46.1 µM] | ? | nt | nt
CCOC(=O)Nc1ccc2c(c1)C(=NNC(N)=S)c1ccccc1-2 | nt | ? | 13µM* | 44% | nt
Cc1c(C(N)=O)sc(N)c1C(=O)OC(C)C | 2 | -1% | 3% | -3% | 11
Cc1ccc(C)c(-n2c(-c3ccc(Br)cc3)csc2=NC(=O)c2ccccc2F)c1 | -1 | ? | 1.3µM* | -1% | -11
CC/C(Cc1ccccc1)=N/NC(=O)c1cccc(Br)c1 | 16 | 5% | -13% | 47% | 47*
O=C(CCc1nnc(C2(c3ccc(Cl)cc3)CCC2)o1)NC1CC1 | 14* | 0%[46.1 µM] | ? | 18% | -2
Cc1cnc(C(=O)OCC(=O)N2C(C)CCCC2C)cn1 (centres undefined) | nt | nt | nt | -4% | nt
COc1cccc(N2C(=O)Nc3ccc(Br)cc3C2(O)C(=O)NCCCOC(C)C)c1 (centres undefined) | -6 | 2%[46.1 µM] | ? | -7% | -5
COc1cccc(C(=O)Nc2c(C(=O)N3CCN(c4ccc(F)cc4)CC3)oc3ccccc23)c1 | nt | 13%[46.1 µM] | nt | nt | nt
Cc1cc2[nH]c(=O)c(=O)[nH]c2cc1S(=O)(=O)NC1CCCCC1C (centres undefined) | -2 | nt | nt | 6% | -4
CSc1ccc(Cc2ccc(Cl)cc2Cl)nn1 | 22* | 4% | ? | 0% | 38
COc1cccc(/C(C)=N/N=C(\C)c2cccc(OC)c2)c1 | 34* | nt | nt | 10% | 39*
COc1cccc(C(=O)/C=C/Nc2ccc(S(=O)(=O)Nc3cnc4ccccc4n3)cc2)c1 | 69* | -4% | ? | -3% | 98*
COc1ccc2nc(NC(=O)/C=C/c3ccc4c(c3)OCO4)sc2c1 | 4 | nt | nt | nt | 18
N#C/C(=C\c1ccccn1)c1nc2ccccc2s1 | 35* | -13% | ? | 10% | 57*
COc1ccc(NC(=O)c2ccc(S(=O)(=O)N(C)C)cc2)cc1 | 15 | 6% | 12%[46.1 µM] | 1% | 35
Cc1ccc2nc(NC(=O)C3=NN(c4ccccc4)C(=O)CC3)sc2c1 | 8 | nt | 3% | 12% | 31
CN(Cc1cccc(-n2cccn2)c1)C(=O)CCc1nnc(C2CCCCC2)o1 | 40* | 15%[46.1 µM] | ? | 0% | 55*
O=C(CSc1ccc(Cl)cc1)c1ccco1 | 42 | -31% | -2% | -26% | 65*
CN1C2CCC1CC(NS(=O)(=O)c1ccc(C#N)cc1)C2 (centres undefined) | -1 | 8%[46.1 µM] | 18%[46.1 µM] | 11% | -5
Cc1occc1C(=O)N/N=C/C(Br)=C\c1ccccc1 | 43* | 13µM* | ? | 2% | 50*
Cc1ccc2oc(C(=O)N3CCC(O)(c4cccc(C(F)(F)F)c4)CC3)c(C)c2c1 | 43* | 6%[46.1 µM] | ? | 5% | 63*
SMILES | CHX counter | Lassa entry inh | Marburg entry inh | AMA1 RON2 block | Shiga inhibitor
Cc1cccc(-c2nc(-c3ccncc3)no2)c1 | 40* | 10µM* | ? | 7% | 133*
CN(C)C(=O)Nc1ccc(Oc2ccc(Cl)cc2)cc1 | 20* | nt | nt | nt | 14
COc1ccc(Cl)cc1Nc1nc(N)c2ccccc2n1 | 25* | -24%[46.1 µM] | ? | 2% | nt
CC1CSc2ccccc2NC1=S (centres undefined) | -1 | 8% | 0% | 12% | -1
Cc1cnc(NC(=O)C2CC(=O)N(c3cccc(Cl)c3)C2)s1 (centres undefined) | -3 | nt | nt | -7% | -8
COc1cccc(C(=O)NNC(=O)c2ccccc2)c1 | 43* | nt | nt | 4% | 69*
CC1CCCCc2nc3c(c(=O)n21)CCCC3 (centres undefined) | nt | nt | nt | -3% | nt
CCC1(c2ccc(F)cc2)NC(=O)N(CC(=O)Nc2ccc(-c3nc4ccc(C)cc4s3)cc2)C1=O (centres undefined) | 39* | ? | ? | 9% | 107*
CC1CCCC(C)N1C(=O)COC(=O)Cc1ccc(F)cc1 (centres undefined) | 4 | 0%[46.1 µM] | -2%[46.1 µM] | 32% | -3
O=C(NCc1ccc(CNC(=O)c2ccco2)cc1)c1ccco1 | 5 | nt | nt | -8% | -13
CS(=O)(=O)N1N=C(c2ccc(Cl)cc2)CC1c1cccs1 (centres undefined) | 35* | -3% | -16% | -7% | 35
COc1ccc(NC(=O)c2c(-c3ccc(C)cc3)nnc3ccccc23)c(OC)c1 | nt | 0%[46.1 µM] | nt | nt | nt
O=C(CSc1ccc(F)cc1)NC12CC3CC(CC(C3)C1)C2 | 37* | 21%[46.1 µM] | ? | 11% | 39
O=C(Nc1ccc2c(c1)OCCO2)c1ccc(Br)o1 | 42* | ? | ? | -4% | 91*
Cc1cccc(N2CCN(C(=O)C3CCCN(S(=O)(=O)c4cccc5nsnc45)C3)CC2)c1C (centres undefined) | nt | 18%[46.1 µM] | 5%[46.1 µM] | nt | nt
Oc1[nH]c2ccccc2c1/C=N/c1nccs1 | 28* | -3% | ? | 1% | 51
S=C(NCCc1ccccn1)Nc1cc(Cl)cc(Cl)c1 | -1 | -25%[46.1 µM] | ? | 25% | -5
CC(C)(C)c1csc(NC(=O)c2ccncc2)n1 | 14 | ? | ? | -3% | 19
Cc1ccc(-c2cnc(-c3ccncc3)o2)cc1 | 33* | -17% | 0% | -2% | 95*
COc1ccc(C(=O)NCC(c2ccco2)N(C)C)cc1S(=O)(=O)NCc1ccc(Cl)cc1 (centres undefined) | nt | 2% | 2% | -2% | nt
NC(=O)c1ccccc1NCC(=O)c1ccc(F)cc1 | 29* | -2% | 2%[46.1 µM] | 25% | 48*
C/C(=N\NC(=O)c1ccco1)c1ccc(C(=O)O)s1 | 50* | nt | nt | 1% | 80*
Cc1ccc(NC(=O)Nc2ccc(F)cc2)cc1Cl | 32* | 4%[46.1 µM] | ? | 28% | 78*
CC(=O)Nc1cccc(OCc2cccc([N+](=O)[O-])c2)c1 | nt | 15%[46.1 µM] | 12% | -1% | nt
CCN(CC)CC(=O)N1CCCC(C(=O)c2ccccc2OC)C1 (centres undefined) | 11 | nt | nt | 1% | 25
SMILES | CHX counter | Lassa entry inh | Marburg entry inh | AMA1 RON2 block | Shiga inhibitor
C/C(=N\NC(=S)Nc1ccccc1C)c1ccc(O)cc1 | 13* | 5% | -8%[46.1 µM] | 54% | 43
NC(=O)c1cc2ccccc2oc1=NCc1ccccc1 | 17 | ? | -15% | -8% | 44
Cc1ccc(Nc2nc(-c3ccc(S(=O)(=O)N4CCOCC4)cc3)cs2)cc1 | nt | -29% | ? | -2% | nt
Cc1cc(C)cc(NC(=O)C(=O)NCC2CCCO2)c1 (centres undefined) | 25* | nt | nt | -8% | 32
Cc1cc2sc(NC(=O)c3ccco3)nc2cc1Cl | 71* | ? | ? | -11% | 79*
CC(=O)c1cccc(NC(=O)C2CCN(S(=O)(=O)c3ccc4c(c3)oc(=O)n4C)CC2)c1 | nt | 1%[46.1 µM] | -20%[46.1 µM] | nt | nt
CCOC(=O)C1CCN(S(=O)(=O)c2ccc(-c3nc4ccccc4s3)s2)CC1 | 45* | -4% | ? | 1% | 69*
CCOC(=O)N/N=C1\C[C@@H](O)[C@@H](O)[C@@H]2[C@@H]3C(=O)N(C[C@@H]4CCCO4)C(=O)[C@@H]3CC[C@@H]12 | nt | nt | 6%[14.2 µM] | nt | nt
